Assay results published in paper PMC7862700, “An all-to-all approach to the identification of sequence-specific readers for epigenetic DNA modifications on cytosine”.

Key:
Assay in all cases: DAPPL (digital affinity profiling via proximity ligation, sequencing); 10 mM Tris-HCl pH 7.5, 50 mM NaCl, 1 mM DTT, 4% glycerol, room temperature, 30 min; GST-TFs on glutathione beads, 16-mer random dsDNA library, 0.1% formaldehyde crosslink after washing; high values mean tight binding
Settings in all cases: protein: recombinant; tags: N-terminal GST; dsDNA, one strand shown
FLI1 = biological target: T1, FLI1 (Homo sapiens, UniProt Q01543 1-452)
T1 sequence: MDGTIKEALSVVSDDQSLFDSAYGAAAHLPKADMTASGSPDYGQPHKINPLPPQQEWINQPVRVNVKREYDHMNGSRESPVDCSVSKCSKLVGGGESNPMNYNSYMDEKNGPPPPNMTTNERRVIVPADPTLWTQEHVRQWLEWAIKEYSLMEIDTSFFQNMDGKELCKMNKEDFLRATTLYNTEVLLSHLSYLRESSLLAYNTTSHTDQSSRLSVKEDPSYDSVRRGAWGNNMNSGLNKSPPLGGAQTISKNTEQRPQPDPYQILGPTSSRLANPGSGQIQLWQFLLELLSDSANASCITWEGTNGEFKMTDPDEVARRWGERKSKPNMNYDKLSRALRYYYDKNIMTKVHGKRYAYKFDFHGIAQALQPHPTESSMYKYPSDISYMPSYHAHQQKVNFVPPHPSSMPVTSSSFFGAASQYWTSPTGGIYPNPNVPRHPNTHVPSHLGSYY
Procedure, shortened: (§1)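 Human transcription factors fused to GST were expressed in yeast, captured on glutathione beads, given DNA barcodes and pooled with a GST-only negative control. Pools were incubated with 200 nmole of a 16-mer random double-stranded DNA library in Tris/NaCl/DTT/glycerol buffer at room temperature for 30 min. They were then washed, crosslinked with 0.1% formaldehyde, proximity-ligated (BsaI/T4 ligase, 1 h, 37 °C), PCR-amplified and sequenced on an Illumina NextSeq500. Binding signal is each 6-mer's read frequency for a factor divided by its frequency for the GST control.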

ELK1 = biological target: T2, ELK1 (Homo sapiens, UniProt P19419 1-428)
T2 sequence: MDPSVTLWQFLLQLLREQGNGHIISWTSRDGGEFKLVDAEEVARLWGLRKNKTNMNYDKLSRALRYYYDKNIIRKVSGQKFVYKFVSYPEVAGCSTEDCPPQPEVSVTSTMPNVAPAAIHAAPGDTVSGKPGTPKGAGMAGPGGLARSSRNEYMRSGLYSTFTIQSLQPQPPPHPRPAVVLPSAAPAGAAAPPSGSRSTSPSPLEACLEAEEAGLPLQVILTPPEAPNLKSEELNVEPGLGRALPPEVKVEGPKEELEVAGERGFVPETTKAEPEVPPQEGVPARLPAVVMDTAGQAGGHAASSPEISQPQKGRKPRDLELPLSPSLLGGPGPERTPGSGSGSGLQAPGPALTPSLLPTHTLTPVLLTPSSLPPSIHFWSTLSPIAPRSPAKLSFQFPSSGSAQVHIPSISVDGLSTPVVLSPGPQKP
Procedure, shortened: as §1

GABPA = biological target: T3, GABPA (Homo sapiens, UniProt Q06546 1-454)
T3 sequence: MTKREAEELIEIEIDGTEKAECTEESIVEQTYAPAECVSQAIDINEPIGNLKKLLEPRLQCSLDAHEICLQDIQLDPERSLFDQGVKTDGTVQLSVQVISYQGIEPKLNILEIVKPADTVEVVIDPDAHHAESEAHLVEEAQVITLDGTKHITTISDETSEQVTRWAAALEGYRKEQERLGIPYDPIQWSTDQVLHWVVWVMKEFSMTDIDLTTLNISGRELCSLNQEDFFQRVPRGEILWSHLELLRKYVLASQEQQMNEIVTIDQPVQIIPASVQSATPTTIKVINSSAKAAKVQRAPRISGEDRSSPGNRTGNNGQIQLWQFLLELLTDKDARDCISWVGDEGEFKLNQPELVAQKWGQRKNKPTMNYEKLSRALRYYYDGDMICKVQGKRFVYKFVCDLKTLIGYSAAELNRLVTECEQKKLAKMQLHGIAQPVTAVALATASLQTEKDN
Procedure, shortened: as §1

ERG = biological target: T4, ERG (Homo sapiens, UniProt P11308 1-479)
T4 sequence: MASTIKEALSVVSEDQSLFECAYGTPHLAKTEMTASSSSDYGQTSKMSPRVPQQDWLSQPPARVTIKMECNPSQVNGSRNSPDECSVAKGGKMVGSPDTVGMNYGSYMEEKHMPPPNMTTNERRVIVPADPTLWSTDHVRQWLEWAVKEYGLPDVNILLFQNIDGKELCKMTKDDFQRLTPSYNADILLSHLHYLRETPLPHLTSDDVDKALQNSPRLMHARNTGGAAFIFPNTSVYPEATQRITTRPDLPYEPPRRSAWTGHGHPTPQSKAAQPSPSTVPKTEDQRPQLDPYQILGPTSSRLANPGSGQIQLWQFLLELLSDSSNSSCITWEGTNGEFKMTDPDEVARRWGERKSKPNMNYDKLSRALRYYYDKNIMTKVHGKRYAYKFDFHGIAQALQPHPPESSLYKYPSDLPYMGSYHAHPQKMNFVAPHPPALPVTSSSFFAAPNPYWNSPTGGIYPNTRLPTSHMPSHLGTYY
Procedure, shortened: as §1

ELF1 = ELF1 (Homo sapiens, UniProt P32519 1-619)
Procedure, shortened: as §1

EHF = biological target: T5, EHF (Homo sapiens, UniProt Q9NZC4 1-300)
T5 sequence: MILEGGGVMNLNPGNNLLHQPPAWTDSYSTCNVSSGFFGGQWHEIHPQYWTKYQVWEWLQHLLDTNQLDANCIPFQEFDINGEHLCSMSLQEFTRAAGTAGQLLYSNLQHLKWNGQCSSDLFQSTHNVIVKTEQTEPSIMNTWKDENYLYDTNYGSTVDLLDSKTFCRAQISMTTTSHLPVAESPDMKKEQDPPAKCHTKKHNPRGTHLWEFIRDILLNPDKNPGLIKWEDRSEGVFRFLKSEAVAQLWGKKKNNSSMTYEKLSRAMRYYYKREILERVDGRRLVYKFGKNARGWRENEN
Procedure, shortened: as §1

SPI1 = SPI1 (Homo sapiens, UniProt P17947 1-270)
Procedure, shortened: as §1

SPIB = SPIB (Homo sapiens, UniProt Q01892 1-262)
Procedure, shortened: as §1

ELK3 = biological target: T6, ELK3 (Homo sapiens, UniProt P41970 1-407)
T6 sequence: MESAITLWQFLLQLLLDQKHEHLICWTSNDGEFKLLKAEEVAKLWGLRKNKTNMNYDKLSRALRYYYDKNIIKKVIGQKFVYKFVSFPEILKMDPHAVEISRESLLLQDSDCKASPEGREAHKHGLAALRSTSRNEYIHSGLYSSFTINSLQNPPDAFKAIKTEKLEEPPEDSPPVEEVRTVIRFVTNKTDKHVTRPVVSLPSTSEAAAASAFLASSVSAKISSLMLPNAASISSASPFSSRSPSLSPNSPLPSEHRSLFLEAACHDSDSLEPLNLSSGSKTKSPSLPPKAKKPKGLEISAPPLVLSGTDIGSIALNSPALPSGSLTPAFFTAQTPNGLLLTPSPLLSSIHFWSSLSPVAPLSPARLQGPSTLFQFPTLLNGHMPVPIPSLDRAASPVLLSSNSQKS
Procedure, shortened: as §1

SPIB, sequence (Q01892 whole entry): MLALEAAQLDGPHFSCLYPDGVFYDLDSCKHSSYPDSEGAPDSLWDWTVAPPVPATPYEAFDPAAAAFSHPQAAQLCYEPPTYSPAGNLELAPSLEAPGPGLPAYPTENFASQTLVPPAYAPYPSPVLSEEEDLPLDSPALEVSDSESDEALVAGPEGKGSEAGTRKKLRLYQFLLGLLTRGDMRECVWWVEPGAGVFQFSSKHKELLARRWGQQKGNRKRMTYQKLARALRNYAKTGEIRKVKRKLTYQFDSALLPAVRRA
ELF1, sequence (P32519 whole entry): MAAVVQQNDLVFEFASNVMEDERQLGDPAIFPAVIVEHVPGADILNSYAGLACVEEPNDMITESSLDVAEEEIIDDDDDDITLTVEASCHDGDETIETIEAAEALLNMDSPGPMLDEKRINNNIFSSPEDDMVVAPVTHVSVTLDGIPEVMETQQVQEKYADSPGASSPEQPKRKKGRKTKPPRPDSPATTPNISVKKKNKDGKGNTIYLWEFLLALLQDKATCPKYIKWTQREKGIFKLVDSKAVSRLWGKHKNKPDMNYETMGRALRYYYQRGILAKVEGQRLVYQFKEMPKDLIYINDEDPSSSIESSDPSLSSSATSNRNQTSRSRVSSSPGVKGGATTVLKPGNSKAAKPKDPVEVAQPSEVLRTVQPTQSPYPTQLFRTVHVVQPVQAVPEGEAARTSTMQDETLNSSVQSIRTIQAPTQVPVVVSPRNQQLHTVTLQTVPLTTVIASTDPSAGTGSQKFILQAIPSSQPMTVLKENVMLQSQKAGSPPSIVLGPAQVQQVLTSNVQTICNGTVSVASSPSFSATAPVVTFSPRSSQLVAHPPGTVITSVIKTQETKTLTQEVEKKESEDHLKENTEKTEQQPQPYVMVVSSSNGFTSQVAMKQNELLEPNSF

Sequence | binding signal (FLI1) | binding signal (ELK1) | binding signal (GABPA) | binding signal (ERG) | binding signal (ELF1) | binding signal (EHF) | binding signal (SPI1) | binding signal (SPIB) | binding signal (ELK3)
TCTAAC | 1.18 fold enrichment (6-mer frequency, TF over GST control) | 1.28 fold enrichment (6-mer frequency, TF over GST control) | 1.16 fold enrichment (6-mer frequency, TF over GST control) | 1.22 fold enrichment (6-mer frequency, TF over GST control) | 1.21 fold enrichment (6-mer frequency, TF over GST control) | 1.16 fold enrichment (6-mer frequency, TF over GST control) | 1.13 fold enrichment (6-mer frequency, TF over GST control) | 1.19 fold enrichment (6-mer frequency, TF over GST control) | 1.16 fold enrichment (6-mer frequency, TF over GST control)
TGCGAA | 1.21 fold enrichment (6-mer frequency, TF over GST control) | 1.2 fold enrichment (6-mer frequency, TF over GST control) | 1.07 fold enrichment (6-mer frequency, TF over GST control) | 1.16 fold enrichment (6-mer frequency, TF over GST control) | 1.23 fold enrichment (6-mer frequency, TF over GST control) | 1.18 fold enrichment (6-mer frequency, TF over GST control) | 1.26 fold enrichment (6-mer frequency, TF over GST control) | 1.22 fold enrichment (6-mer frequency, TF over GST control) | 1.07 fold enrichment (6-mer frequency, TF over GST control)
GAAGAA | 1.03 fold enrichment (6-mer frequency, TF over GST control) | 1.11 fold enrichment (6-mer frequency, TF over GST control) | 1.14 fold enrichment (6-mer frequency, TF over GST control) | 1.19 fold enrichment (6-mer frequency, TF over GST control) | 1.12 fold enrichment (6-mer frequency, TF over GST control) | 1.14 fold enrichment (6-mer frequency, TF over GST control) | 1.13 fold enrichment (6-mer frequency, TF over GST control) | 1.03 fold enrichment (6-mer frequency, TF over GST control) | 1.13 fold enrichment (6-mer frequency, TF over GST control)
TACAAC | 1.16 fold enrichment (6-mer frequency, TF over GST control) | 1.17 fold enrichment (6-mer frequency, TF over GST control) | 1.16 fold enrichment (6-mer frequency, TF over GST control) | 1.14 fold enrichment (6-mer frequency, TF over GST control) | 1.16 fold enrichment (6-mer frequency, TF over GST control) | 1.14 fold enrichment (6-mer frequency, TF over GST control) | 1.08 fold enrichment (6-mer frequency, TF over GST control) | 1.18 fold enrichment (6-mer frequency, TF over GST control) | 1.23 fold enrichment (6-mer frequency, TF over GST control)
TCCCAA | 1.14 fold enrichment (6-mer frequency, TF over GST control) | 1.2 fold enrichment (6-mer frequency, TF over GST control) | 1.25 fold enrichment (6-mer frequency, TF over GST control) | 1.28 fold enrichment (6-mer frequency, TF over GST control) | 1.3 fold enrichment (6-mer frequency, TF over GST control) | 1.31 fold enrichment (6-mer frequency, TF over GST control) | 1.2 fold enrichment (6-mer frequency, TF over GST control) | 1.15 fold enrichment (6-mer frequency, TF over GST control) | 1.28 fold enrichment (6-mer frequency, TF over GST control)
TCCTGA | 1.43 fold enrichment (6-mer frequency, TF over GST control) | 1.45 fold enrichment (6-mer frequency, TF over GST control) | 1.47 fold enrichment (6-mer frequency, TF over GST control) | 1.5 fold enrichment (6-mer frequency, TF over GST control) | 1.41 fold enrichment (6-mer frequency, TF over GST control) | 1.45 fold enrichment (6-mer frequency, TF over GST control) | 1.47 fold enrichment (6-mer frequency, TF over GST control) | 1.46 fold enrichment (6-mer frequency, TF over GST control) | 1.54 fold enrichment (6-mer frequency, TF over GST control)
TAGCAT | 1.16 fold enrichment (6-mer frequency, TF over GST control) | 1.15 fold enrichment (6-mer frequency, TF over GST control) | 1.05 fold enrichment (6-mer frequency, TF over GST control) | 1.11 fold enrichment (6-mer frequency, TF over GST control) | 1.17 fold enrichment (6-mer frequency, TF over GST control) | 1.14 fold enrichment (6-mer frequency, TF over GST control) | 1.07 fold enrichment (6-mer frequency, TF over GST control) | 1.05 fold enrichment (6-mer frequency, TF over GST control) | 1.13 fold enrichment (6-mer frequency, TF over GST control)
AGCAGC | 1.08 fold enrichment (6-mer frequency, TF over GST control) | 1.06 fold enrichment (6-mer frequency, TF over GST control) | 1.11 fold enrichment (6-mer frequency, TF over GST control) | 1.11 fold enrichment (6-mer frequency, TF over GST control) | 1.19 fold enrichment (6-mer frequency, TF over GST control) | 1.1 fold enrichment (6-mer frequency, TF over GST control) | 1.05 fold enrichment (6-mer frequency, TF over GST control) | 1.11 fold enrichment (6-mer frequency, TF over GST control) | 1.16 fold enrichment (6-mer frequency, TF over GST control)
